Rce1 inhib: yeast Ras-converting enzyme inhibition. calls only. 0.27% of 290,000 active. AID 2563. yeast membranes, quenched prenylated peptide cleavage fluorescence;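 active = fall in fluorescence gain of 50% or more versus controls, with final raw signal at or below 3038400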;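 also: plate controls were neutral control wells for no effect and wells lacking membranes for full effect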
TMEM16A inh: mouse TMEM16A channel inhibition, primary screen; normalized B-score (activity score, 25-100; higher = stronger inhibition) at 10 µM; 1.2% of 310,000 active; Q8BHY3; HEK293 TMEM16A/YFP iodide influx fluorescence, ionomycin;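 active = ratio plate-corrected score three or more library SD toward inhibition, starting fluorescence score within five deviations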;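 also: score derived from kinetic fluorescence span divided by baseline fluorescence per well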
Target sequence (Q8BHY3 whole entry, looked up): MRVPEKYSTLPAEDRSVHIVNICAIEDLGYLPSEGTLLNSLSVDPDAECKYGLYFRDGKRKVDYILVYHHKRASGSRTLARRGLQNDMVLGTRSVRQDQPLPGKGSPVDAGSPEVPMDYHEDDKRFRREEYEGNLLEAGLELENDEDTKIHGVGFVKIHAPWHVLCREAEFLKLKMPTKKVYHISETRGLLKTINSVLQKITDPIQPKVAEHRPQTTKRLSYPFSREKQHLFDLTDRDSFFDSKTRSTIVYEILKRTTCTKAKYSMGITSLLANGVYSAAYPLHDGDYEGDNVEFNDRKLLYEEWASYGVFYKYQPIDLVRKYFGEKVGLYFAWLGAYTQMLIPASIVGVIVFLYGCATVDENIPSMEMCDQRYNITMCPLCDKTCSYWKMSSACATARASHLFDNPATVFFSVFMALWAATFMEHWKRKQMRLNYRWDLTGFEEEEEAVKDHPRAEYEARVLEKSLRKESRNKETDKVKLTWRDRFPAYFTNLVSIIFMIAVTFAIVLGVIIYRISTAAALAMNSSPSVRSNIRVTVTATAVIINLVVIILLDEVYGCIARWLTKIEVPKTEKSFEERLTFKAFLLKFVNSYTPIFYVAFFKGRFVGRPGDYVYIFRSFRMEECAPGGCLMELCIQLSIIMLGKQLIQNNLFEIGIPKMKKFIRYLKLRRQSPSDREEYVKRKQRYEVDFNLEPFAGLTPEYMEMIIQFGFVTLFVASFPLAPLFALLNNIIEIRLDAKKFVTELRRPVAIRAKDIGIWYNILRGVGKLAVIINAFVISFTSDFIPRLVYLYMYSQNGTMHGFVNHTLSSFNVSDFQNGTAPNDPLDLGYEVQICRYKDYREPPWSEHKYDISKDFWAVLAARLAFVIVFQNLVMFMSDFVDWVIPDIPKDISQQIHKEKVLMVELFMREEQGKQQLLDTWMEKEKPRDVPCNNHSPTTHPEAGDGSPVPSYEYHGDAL
ANO1 activ: activates or potentiates the mouse TMEM16A chloride channel; 0.3% of 340,000 active; AID 623877; B-score at 10 µM; HEK293 TMEM16A/YFP-H148Q/I152L, iodide quench fluorescence; stronger effect = lower value; Q8BHY3;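 active = fluorescence-ratio B-score plate-corrected deviation score at least 3 library SD below zero, with starting fluorescence score within 5 deviations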;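 also: channel opened by trigger with iodide after compound preincubation; score built on the fluorescence ratio of max minus min over baseline; more negative score means more quench and so TMEM16A activation or potentiation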
CHT inh: human CHT choline transport inhibition; Q9GZV3; CHT-expressing cells, membrane potential dye, choline response; stronger effect = lower value; B-score at 10 µM; 0.86% of 310,000 active;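 active = B-score over 3 SD under the library average, and starting fluorescence ratio not unusually high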;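 also: choline stimulus applied at its EC90 after an EC20 pre-addition; B-score computed on integrated fluorescence ratio after choline addition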
Kir21 block: inhibitors of mouse Kir2.1 inward-rectifier potassium channel; P35561; HEK293-Kir2.1, FluxOR thallium flux fluorescence; stronger effect = lower value; B-score at 10 µM; 0.85% of 310,000 active; AID 1672;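 active = fluorescence ratio B-score at or below minus 3 SD of library scores, with starting-brightness B-score within 2 SD, cut at about -4.2 in these data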;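 also: channel flux triggered by added potassium and thallium sulfate stimulus; B-score of peak minus minimum fluorescence over baseline after thallium stimulus; more negative B-score means stronger Kir2.1 block with less thallium influx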
CHT allo act: human CHT allosteric activation | Q9GZV3 | CHT-expressing cells, membrane potential dye, choline EC20; stronger effect = higher value; LV-AA mutant CHT in HEK293 cells | B-score at 10 µM | 0.49% of 310,000 active | AID 488977;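 active = initial fluorescence not abnormally high and integrated response B-score, plate-corrected, over 3 SD above library mean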
Active calls of the source: *; i = inactive; x = no result shown; + = active, no number. In the library only some 3.2% were active in any assay of this set; here they are far more common.

SMILES	Rce1 inhib	TMEM16A inh	ANO1 activ	CHT inh	Kir21 block	CHT allo act
COc1ccc(CCN2CCCn3c2nc2c3c(=O)n(C)c(=O)n2C)cc1OC	i	x	i	x	-1.1	x
O=C(Cn1ncc2c3ccccc3n(Cc3ccccc3F)c2c1=O)NCCCN1CCCC1=O	i	i	-5.2*	i	0.8	i
O=C(c1ccc(Cl)cc1)N1CCN=C1c1ccccc1	i	i	i	i	-4.5*	i
CC(=O)C1=C(C)Nc2ncnn2C1c1ccccc1F (stereo not drawn)	i	i	i	i	-0.31	i
Fc1ccc(-c2cc3nc(-c4ccccc4)cc(N4CCN(CCN5CCOCC5)CC4)n3n2)cc1	+	x	i	x	-1.5	x
Cc1cc(C)nc(NC(=O)CSc2nn(-c3ccccc3)c(=S)s2)n1	i	i	i	i	1.1	i
O=C(O)c1ccccc1/C=N/NC(=S)NCc1ccccc1	i	i	-12*	i	1.2	i
COc1ccccc1N(CC(=O)NCCSCc1ccccc1)S(=O)(=O)c1ccc(C)cc1	i	25*	i	i	0.54	i
CCCCN(C(=O)c1ccc(S(=O)(=O)N(C)C)cc1)c1nc2ccccc2s1	i	i	-9*	i	0.88	i
CC[n+]1c(/C=C2\C=C(C)CC(C)(C)C2)sc2ccccc21	i	i	i	i	-1.9	i
CCOC(=O)C(CCCCCOc1ccc([N+](=O)[O-])cc1)C(=O)OCC	i	100*	i	i	-0.44	i
CSc1ccc(CN2CCCC(CO)(Cc3ccccc3)C2)cc1 (stereo not drawn)	i	i	i	i	-4.5*	i
COc1ccc(CNCc2ccco2)cc1OCc1ccccc1	i	i	i	i	-0.77	i
CCOC(=O)c1sc2nc(C3CC3)cc(-c3ccc(F)cc3)c2c1N	+	i	i	i	-2.7	i
COc1ccccc1NS(=O)(=O)c1cccc(C(=O)NCC(c2ccco2)N(C)C)c1 (stereo not drawn)	i	i	i	i	0.3	i
C[C@H](NC(=O)C1(c2ccccc2)CCN(C(=O)[C@H]2CSCN2C(=O)OC(C)(C)C)CC1)C(=O)O	i	i	-5.1*	i	0.45	i
c1ccc(-n2nnnc2NC2CCCCC2)cc1	i	i	i	i	0.68	i
O=C(O)c1cccc(NS(=O)(=O)c2ccc(C3CCCCC3)cc2)c1	i	i	i	i	0.09	i
COc1cccc(OCC(=O)NNC(=S)Nc2ccc(Cl)cc2Cl)c1	i	100*	i	i	-0.56	i
Cc1cccc(NC(=O)c2ccc(Cl)c(S(=O)(=O)N3CCc4ccccc43)c2)n1	x	x	i	x	x	x
CSCC(O)Cn1ncc2ccccc2c1=O (stereo not drawn)	i	i	i	i	-2.5	i
CC1CC(C)CN(C(=O)CSCC(=O)Nc2nc(-c3cccs3)cs2)C1 (stereo not drawn)	i	i	i	i	0.67	i
COCCn1c(SCC(=O)Nc2nc(C)c(Cl)cc2Cl)nc2ccccc21	i	i	i	i	-6.3*	i
Cc1ccccc1OC(C)C(=O)NCCC1=CCCCC1 (stereo not drawn)	i	i	i	i	-8.9*	i
COC(=O)N/N=C\c1c(C)[nH]n(-c2ccccc2)c1=O	i	i	i	i	0.11	i
Cc1nn(Cc2ccc(C(=O)NC(C)(C)C)o2)c(C)c1Br	i	25*	i	i	-0.67	i
N#Cc1ccc(CSc2nnc(Cc3cccs3)n2Cc2ccco2)cc1	i	i	i	i	-6.1*	i
CC(=O)c1ccc(OCCCC(=O)Nc2cccc(S(=O)(=O)N3CCCCC3)c2)cc1	x	x	i	x	x	x
O=C1c2ccccc2[C@@H]2C[C@@H](O)[C@H](Nc3cccc(Cl)n3)CCN12	x	x	i	x	x	x

Compound activity (PubChem)
